# Screen size: about 4,800 compounds; about 410 (8.5%) showed an effect of 50% or more. This excerpt belongs to a sample that is enriched for strong results.
# Test system: Plasmodium falciparum
# Assay: Confirmatory screen in NF54 pLDH assay, in single point, at 2uM, 72h
# Type: functional, Erythrocyte
# Settings: timepoint 72 hour
row,SMILES,% Inhibition [%]
1,Cc1ccc(N(C)CC(=O)N2CCC2)c(Br)c1,-7
2,CN([C@H]1CCc2nn(CC3CC3)c(=O)n2CC1)S(=O)(=O)c1ccccc1C(F)(F)F,1
3,COc1ccc([C@@H]2c3[nH]c4ccc(OC)cc4c3CCN2C(=O)NCc2ccc(F)cc2)cc1,4
4,O=C1C2ON(c3ccccc3)C(c3ccncc3)C2C(=O)N1c1ccc2ccccc2c1 (stereo not drawn),8
5,O=C(Cc1nnc2ccc(C(=O)Nc3ccccc3)cn12)Nc1ccc(F)cc1,8
6,O=C(NC1CCCC1)N1CCN(c2nc3cccnc3n(Cc3ccccc3)c2=O)CC1,8
7,O=C(CCCc1ccccc1)Nc1cc(C2CC2)nn1-c1nc(-c2ccccc2)cc(=O)[nH]1,36
8,CC1CCCC(C)N1C(=O)CN(C)c1cccc2cccnc12 (stereo not drawn),4
9,Cn1cc(CCCNc2ccc(F)cn2)cn1,9
10,Nc1c(-c2nc3ccccc3[nH]2)c2nc3ccccc3nc2n1Cc1ccccc1F,62
11,Cn1c(=O)c2c(nc3nc(N4CCOCC4)n(CC(=O)c4ccc(Cl)cc4)n32)n(C)c1=O,0
12,C[C@@H](N)C(=O)N1CCc2cc(-c3ccccc3)ccc21,11
13,CCC(C)(C)C(=O)N1CCC[C@@H]1CCc1ncc(C)n1C(C)C,14
14,O=C1c2cc3ccccc3n2C[C@](C(=O)NC2CCCCCCC2)(c2ccccc2)N1Cc1cccc(Cl)c1,-5
15,CCn1cc(S(=O)(=O)N2CC(Oc3cccc(-c4nc(C)no4)c3)C2)cn1,7
16,Cc1nnc(CC(=O)NC2CC(OCc3ccccc3)C2(C)C)o1 (stereo not drawn),8
17,Cc1ccccc1N1C(O)=Nc2ccccc2S1(=O)=O,-19
18,COc1ccc2c(c1)CN(C(=O)C1CC3CCC1C3)CC2 (stereo not drawn),11
19,NC1CC(NCCc2cccc3cccnc23)c2ccccc21 (stereo not drawn),36
20,C[n+]1ccccc1/C=C/c1c[nH]c2ccccc12,81
21,CC(NS(C)(=O)=O)C(=O)N1CCC(F)(c2cc(F)cc(F)c2)C1 (stereo not drawn),12
22,CC(C)C(=O)N1N=C(C(C)C)C[C@]1(O)C(F)(F)F,13
23,Cc1nnc2ccc(S(=O)(=O)N(Cc3ccc(F)cc3)c3cccc(Cl)c3)cn12,14
24,O=C(CCc1ccc(Cl)c(C(F)(F)F)c1)N1CC[C@H](N2CCc3ccccc3C2)C1,45
25,Cc1cc(N(CCO)C2CC2)nc(C2CC2)n1,-18

row,SMILES,% Inhibition [%]
1,Cc1cc(N)nc(Nc2ccc(Nc3ccccc3)cc2)n1,97
2,CC(C)NC(=O)N(C)Cc1ccc(F)cc1,8
3,Cc1cc(=O)n(CC(=O)Nc2ccc(Cl)c(C(F)(F)F)c2)c(-c2ccc(F)cc2)n1,0
4,O=C(CN1CCN(Cc2cccc(Cl)c2)C1=O)N1CCN(c2ccccc2)CC1,4
5,CC(C)(C)n1ncc2c1NC(=O)C[C@@H]2c1c(F)cccc1Cl,-19
6,Cc1cnn(CC(=O)N2CCC[C@@H]2CCc2ncc(C)n2CC2CC2)c1,-20
7,CCc1cc(O)nc(CN2CCCC2C(O)C(F)(F)F)n1 (stereo not drawn),-4
8,c1ccc(Nc2nc(-c3ccccc3)cc(-c3ccccc3)n2)cc1,5
9,Cc1cc(-c2ccccc2)cc(-c2ccccc2)c1-c1cc(-c2ccccc2)cc(-c2ccccc2)n1,-3
10,COc1ccc(-c2cc(C(=O)N[C@H]3CCN(c4ccc(=O)[nH]n4)C3)c(C)n2C)cc1,58
11,O=C(CCOCC(F)(F)F)Nc1ccc2c(c1)C(=O)NC2,-5
12,CCn1c(=O)c(N2CCC[C@H](C(=O)NCc3cccc(C)c3)C2)nc2ccccc21,14
13,Cc1nn(Cc2ccccc2)c(=O)n1-c1ccc(OCc2ccccc2)cc1,-14
14,COc1ccc(NC(=O)Cn2cnc3nc(N4CCOCC4)ncc3c2=O)cc1,15
15,COc1cccc(CNCc2ccc3c(c2)OCO3)c1OCc1ccc(Cl)cc1Cl,10
16,Cc1ccc(S(=O)(=O)Cc2nc3cc(C)c(C)cc3[nH]c2=O)cc1,2
17,Cc1ccc(S(=O)(=O)N2CCN(C(=O)c3cc(C4CC4)nc4c3c(C)nn4C(C)C)CC2)cc1,13
18,COc1ccc(-c2cc(C(=O)N[C@H]3CCN(c4ccc(=O)n(C)n4)C3)c(C)n2C)cc1,41
19,O=C(Cc1ccc(N(Cc2cccc(F)c2)C(=O)c2cccc(F)c2)cc1)NCCN1CCCCC1,29
20,Cc1cc(NCc2noc(-c3ccsc3)n2)ccc1C(N)=O,5
21,Cc1cc(C)c(NC(=O)OCc2cccc3cccnc23)c(C)c1,80
22,Cc1ccc2nc3c(c(N)c2c1)CCCCN3C,-20
23,c1ccc(CCc2nnc3n2CCOC3)cc1,3
24,Cc1c(NC(=O)c2n[nH]cc2Br)c(=O)n(-c2ccccc2)n1C,7
25,Cc1cc(F)ccc1NC(=O)Cn1nc(C2CC2)c2c(C(F)F)cc(=O)[nH]c21,9

row,SMILES,% Inhibition [%]
1,O=C(CCC1CCCCC1)Nc1ncccn1,-9
2,COc1ccc(CN(Cc2ccncc2)CC2CCN(C3CCN(C)CC3)CC2)c(F)c1,93
3,CCOC(=O)c1nc(-c2cccnc2)cs1,-8
4,Cc1cnccc1NCCNC1CCN(c2ccc(Cl)cc2)CC1,96
5,CN(C(=O)CN(CCO)c1ccc(Br)cc1)C1CC1,2
6,Fc1ccc(-c2cc3c(N4CCCCC4)nccn3n2)cc1,12
7,Cc1noc(C)c1CN1CCCN(C(=O)c2n[nH]c3ccccc23)CC1,7
8,Cc1nn(C)c(NC(=O)Nc2cccc(Cl)c2)c1C1=CCCCC1,-9
9,CC(=O)c1ccc(N2CCN(C(=O)c3nn[nH]c3Nc3ccc(C)c(C)c3)CC2)cc1,8
10,C=CCOc1cc(C(=O)N2CCCCC2)cc2occc12,11
11,Cc1nn(C)c(Cl)c1CNC[C@@H](c1ccsc1)N(C)C,9
12,COCc1cc2nn(CC(=O)Nc3ccc4c(c3)OCO4)c(=O)n2c(-c2ccccc2)n1,12
13,CCN(C(C)=O)c1nc(CN2C(=O)N[C@](C)(c3ccc(F)cc3Br)C2=O)cs1,9
14,CCNc1nc(C)cc(Nc2ccc(NC(=O)c3cc(C)ccc3C)cc2)n1,99
15,CCc1cccc(NC(=O)Cn2ccc3ccc(-c4nnc(C)o4)cc32)c1,89
16,Cc1ccc(C)c(NC(=O)CC(=O)O)c1,-8
17,COc1ccc2ccccc2c1C(=O)Nc1ccc(N2CCN(C)CC2)c(Cl)c1,4
18,Cc1nnc(-c2ccc3ccn(CC(=O)Nc4ccc(F)c(Cl)c4)c3c2)o1,96
19,CN(C)CC(O)COc1ccc(S(=O)(=O)c2ccc(OCC(O)CN(C)C)c(Cl)c2)cc1Cl (stereo not drawn),61
20,COc1cc(-c2nc3ncnn3c(N)c2C#N)cc(OC)c1OC,-17
21,COCc1cc2nn(CC(=O)Nc3ccc(F)cc3)c(=O)n2c(-c2ccccc2)n1,-27
22,CCc1ccc(-c2cc3n(n2)C[C@@](C)(C(=O)NC2CCCCC2)N(c2cc(C)cc(C)c2)C3=O)cc1,58
23,O=C(NCc1ccncc1)c1ccco1,-2
24,COc1ccc(Cl)cc1C(=O)Nc1cc(C2CC2)nn1-c1nc(C)cc(=O)[nH]1,72
25,C[C@@]1(C(=O)NCc2ccccc2)Cn2nc(-c3ccccc3)cc2C(=O)N1c1ccc2c(c1)OCCO2,36

row,SMILES,% Inhibition [%]
1,CC1(C)C(=O)NCCN1C(=O)c1ccc2nccnc2c1,9
2,C[C@H]1CCCN(c2nc(-c3ccccn3)nc3ccccc23)C1,98
3,CC(C)c1ccc(NC(=O)CCC(=O)N2CCc3ccccc3C2)cc1,9
4,CC(C)C1(C)CC(=O)N(C(C(=O)O)c2ccccc2)C1=O (stereo not drawn),-6
5,CC[C@](C)(NCC#Cc1ccc(C(F)(F)F)cc1)C(N)=O,5
6,CC1(C)OCc2cc(CNc3ccc4oc(=O)[nH]c4c3)ccc2O1,100
7,CC(C)(C)[C@H]1CCc2c(sc(NC(=O)C3(F)C(F)(F)C(F)(F)C(F)(F)C(F)(F)C3(F)F)c2C#N)C1,51
8,Cc1cc(Cn2c(=O)n(Cc3ccccc3)c3ccncc32)on1,7
9,O=C(NC1CCCC1)c1cnn2c3c(cnc12)CCCCCC3,11
10,c1coc([C@H](CNC2CCCC2)N2CCCC2)c1,-12
11,CCc1ccc(CN2C(=O)c3c(C(=O)OC)ncn3C[C@@]2(C)C(=O)NC2CCCCCC2)cc1,14
12,Fc1cccc(F)c1-n1c(CN2CCCCC2)csc1=S,-5
13,CCC(=O)N1CCN(c2cc(Nc3ccc(C)cc3)nc(C)n2)CC1,-1
14,COc1cc(NC(=O)c2ccccc2Cl)cc(S(=O)(=O)c2ccc(Cl)cc2)c1,-15
15,Cn1cc(NC(=O)Nc2cccc(OCC(F)F)n2)cn1,-7
16,CC(=O)Nc1ccc(NC(=O)CCC(C)C)cc1,-6
17,O=S1(=O)N=C(n2ccnc2)c2ccccc21,-17
18,Cc1ccc(S(=O)(=O)N2CCN(S(C)(=O)=O)C2)cc1,-3
19,O=C(Cc1c(Cl)cccc1Cl)N1CC[C@]2(CCOC2)C1,-19
20,Cc1n(CC(=O)c2ccccc2)c2ccccc2[n+]1CC(=O)c1ccccc1,66
21,Cc1ccc(C(N)C(C)S(C)(=O)=O)cc1 (stereo not drawn),-18
22,Cc1cc(N2CC(OCc3ccccc3)C2)nc(Nc2cccc(O)c2)n1,96
23,O=C(COc1ccccc1)Nc1ccc2c(c1)C(O)=Nc1cccnc1O2,64

# From ChEMBL document CHEMBL4888484, “Replenishing the malaria drug discovery pipeline: Screening and hit evaluation of the MMV Hit Generation Library 1 (HGL1) against asexual blood stage Plasmodium falciparum ,using a nano luciferase reporter read-out” (2022)
